Calls of active or inactive are those of the source.
Assays:
[1] = small molecules captured by biotinylated probe aFSTL3 – biochemical, small-molecule microarray, fluorescence 635/667, stem cell growth factor project, primary screen (AID 1064); details: higher = more signal;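 further: measures binding of the biotinylated anti-FSTL3 antibody to printed compounds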
[2] = binders from COS7 lysate, DM2A8 probe, primary screen, torsin A project, cell lysate, small-molecule microarray, fluorescence 635/667 (AID 1065); details: higher = more signal, COS7 lysate expressing mutant human TOR1A
[3] = small molecules captured by biotinylated probe aFGF2 – biochemical, small-molecule microarray, fluorescence 635/667, stem cell growth factor project, primary screen (AID 1067); details: higher = more signal;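 further: measures binding of biotinylated aFGF2 protein to printed compounds on slides; z-score merges feature fluorescence and signal-to-noise across triplicate slides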
[4] = small molecules captured by biotinylated probe aFGF10 – biochemical, small-molecule microarray, fluorescence 635/667, stem cell growth factor project, primary screen (AID 1071); details: higher = more signal;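 further: score merges 667 nm spot intensity and signal to noise from triplicate slides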
[5] = biological target: Neurogenic locus notch homolog protein 2 (Homo sapiens) (UniProt Q04721); test: small molecules binding Notch2 protein – biochemical, small-molecule microarray, 635 nm fluorescence, stem cell growth factors, primary screen (AID 1073); details: higher = more signal
[6] = biological target: Pro-neuregulin-1, membrane-bound isoform (Homo sapiens) (UniProt Q02297); test: small molecules binding neuregulin-1 protein – biochemical, small-molecule microarray, fluorescence 635/667, psychiatric disease protein project, primary screen (AID 1075); details: NRG1 binding, 635 nm fluorescence, higher = more signal;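 further: score combines 667 nm spot fluorescence with signal to noise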
[7] = system: Neuregulin-1 EGF-like domain; test: small molecules binding NRG1 EGF domain – biochemical, small-molecule microarray, 635 nm fluorescence, primary screen (AID 1081); details: higher = more signal;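 further: binding of the protein to compounds printed on small-molecule microarray slides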
[8] = FRG1 expression reporter modulators in myotubes – cell-based, C2C12 myotubes, firefly/Renilla luciferase, luminescence, FRG1 inhibition for FSHD, primary screen (AID 1084); details: FRG1 promoter luciferase, higher = more signal, called active from +8 up or from −8 down
[9] = small molecules captured by biotinylated probe aFST – biochemical, small-molecule microarray, fluorescence 635/667, stem cell growth factor project, primary screen (AID 1086); details: higher = more signal;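 further: score merges 667 nm fluorescence with signal-to-noise of each printed compound spot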
[10] = binders of probe aHhip on microarray, primary screen, stem cell growth factor project, biochemical, small-molecule microarray, fluorescence 635/667 (AID 1087); details: higher = more signal;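 further: score merges spot fluorescence at 667nm with spot signal to noise ratio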
[11] = system: PRMT1 (protein arginine N-methyltransferase 1); test: small molecules binding arginine methyltransferase PRMT1 – biochemical, small-molecule microarray, 635 nm fluorescence, primary screen (AID 1088); details: higher = more signal;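 further: binding of Prmt1 protein to compounds spotted on small-molecule microarray slides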
[12] = growth effects on S. cerevisiae YJM789 – YJM789 clinical isolate, OD600, 24 h, basal, primary screen (AID 1089); details: higher = more signal, called active from +8 up or from −8 down;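 further: growth of clinical yeast isolate S. cerevisiae YJM 789 seeded 1000 cells per well; test concentration not given here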
[13] = S. pombe growth modifiers, basal conditions – strain 972, OD600, 24 h, no modulator, primary screen (AID 1090);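 further: basal condition with compound alone and no growth modifier present; test concentration not given here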; details: S. pombe 972 growth, higher = more signal, called active from +8 up or from −8 down
[14] = budding yeast growth modifiers under rapamycin – strain BY4716, OD600, 96 h, primary screen (AID 1091); further: test concentration not given here; details: S. cerevisiae BY4716 + rapamycin, higher = more signal, called active from +8 up or from −8 down
[15] = biological target: Torsin-1A-interacting protein 2 (Homo sapiens) (UniProt Q8NFQ8); test: small molecules binding lysate-expressed LULL1 – cell lysate, human LULL1 lysate, 635/667 nm fluorescence, primary screen (AID 1092); details: small-molecule microarray, hLULL1 lysate binding, 635 nm fluorescence; higher = more signal;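 further: probe is lysate of COS7 cells overexpressing human LULL1; score merges per-feature 667 nm fluorescence with signal-to-noise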
[16] = optical density change of DRC41 E. coli – strain DRC41, OD650, 24 h, E. coli filamentation project, primary screen (AID 1093);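 further: MC1000 strain lacking acrAB efflux and sulA so SOS filamentation is blocked; test concentration not given here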; details: E. coli DRC41 growth, higher = more signal, called active from +8 up or from −8 down
[17] = probe aLefty2 binding to arrayed compounds – biochemical, biotinylated probe, 635/667 nm fluorescence, primary screen (AID 1094); details: small-molecule microarray, higher = more signal;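 further: score merges spot fluorescence near 667 nm with spot signal-to-noise ratio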
[18] = system: Noggin (protein binding on small-molecule microarray); test: small molecules binding Noggin protein – biochemical, 635/667 nm fluorescence, primary screen (AID 1095); details: 635 nm fluorescence, higher = more signal;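 further: score merges 667 nm feature fluorescence with signal to noise over triplicate slides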
[19] = biological target: Neurogenic locus notch homolog protein 3 (Homo sapiens) (UniProt Q9UM47); test: small molecules binding NOTCH3 protein – biochemical, 635/667 nm fluorescence, primary screen (AID 1096); details: small-molecule microarray, 635 nm fluorescence, higher = more signal
[20] = probe aEGFR binding to arrayed compounds – biochemical, biotinylated probe, 635/667 nm fluorescence, primary screen (AID 1097); details: small-molecule microarray, higher = more signal;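 further: probe is a biotinylated anti-EGFR antibody binding compounds printed on slides; score combines fluorescence near 667 nm and signal to noise of each spot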

Sequence of Neurogenic locus notch homolog protein 3 (Homo sapiens) (Q9UM47 whole entry, looked up): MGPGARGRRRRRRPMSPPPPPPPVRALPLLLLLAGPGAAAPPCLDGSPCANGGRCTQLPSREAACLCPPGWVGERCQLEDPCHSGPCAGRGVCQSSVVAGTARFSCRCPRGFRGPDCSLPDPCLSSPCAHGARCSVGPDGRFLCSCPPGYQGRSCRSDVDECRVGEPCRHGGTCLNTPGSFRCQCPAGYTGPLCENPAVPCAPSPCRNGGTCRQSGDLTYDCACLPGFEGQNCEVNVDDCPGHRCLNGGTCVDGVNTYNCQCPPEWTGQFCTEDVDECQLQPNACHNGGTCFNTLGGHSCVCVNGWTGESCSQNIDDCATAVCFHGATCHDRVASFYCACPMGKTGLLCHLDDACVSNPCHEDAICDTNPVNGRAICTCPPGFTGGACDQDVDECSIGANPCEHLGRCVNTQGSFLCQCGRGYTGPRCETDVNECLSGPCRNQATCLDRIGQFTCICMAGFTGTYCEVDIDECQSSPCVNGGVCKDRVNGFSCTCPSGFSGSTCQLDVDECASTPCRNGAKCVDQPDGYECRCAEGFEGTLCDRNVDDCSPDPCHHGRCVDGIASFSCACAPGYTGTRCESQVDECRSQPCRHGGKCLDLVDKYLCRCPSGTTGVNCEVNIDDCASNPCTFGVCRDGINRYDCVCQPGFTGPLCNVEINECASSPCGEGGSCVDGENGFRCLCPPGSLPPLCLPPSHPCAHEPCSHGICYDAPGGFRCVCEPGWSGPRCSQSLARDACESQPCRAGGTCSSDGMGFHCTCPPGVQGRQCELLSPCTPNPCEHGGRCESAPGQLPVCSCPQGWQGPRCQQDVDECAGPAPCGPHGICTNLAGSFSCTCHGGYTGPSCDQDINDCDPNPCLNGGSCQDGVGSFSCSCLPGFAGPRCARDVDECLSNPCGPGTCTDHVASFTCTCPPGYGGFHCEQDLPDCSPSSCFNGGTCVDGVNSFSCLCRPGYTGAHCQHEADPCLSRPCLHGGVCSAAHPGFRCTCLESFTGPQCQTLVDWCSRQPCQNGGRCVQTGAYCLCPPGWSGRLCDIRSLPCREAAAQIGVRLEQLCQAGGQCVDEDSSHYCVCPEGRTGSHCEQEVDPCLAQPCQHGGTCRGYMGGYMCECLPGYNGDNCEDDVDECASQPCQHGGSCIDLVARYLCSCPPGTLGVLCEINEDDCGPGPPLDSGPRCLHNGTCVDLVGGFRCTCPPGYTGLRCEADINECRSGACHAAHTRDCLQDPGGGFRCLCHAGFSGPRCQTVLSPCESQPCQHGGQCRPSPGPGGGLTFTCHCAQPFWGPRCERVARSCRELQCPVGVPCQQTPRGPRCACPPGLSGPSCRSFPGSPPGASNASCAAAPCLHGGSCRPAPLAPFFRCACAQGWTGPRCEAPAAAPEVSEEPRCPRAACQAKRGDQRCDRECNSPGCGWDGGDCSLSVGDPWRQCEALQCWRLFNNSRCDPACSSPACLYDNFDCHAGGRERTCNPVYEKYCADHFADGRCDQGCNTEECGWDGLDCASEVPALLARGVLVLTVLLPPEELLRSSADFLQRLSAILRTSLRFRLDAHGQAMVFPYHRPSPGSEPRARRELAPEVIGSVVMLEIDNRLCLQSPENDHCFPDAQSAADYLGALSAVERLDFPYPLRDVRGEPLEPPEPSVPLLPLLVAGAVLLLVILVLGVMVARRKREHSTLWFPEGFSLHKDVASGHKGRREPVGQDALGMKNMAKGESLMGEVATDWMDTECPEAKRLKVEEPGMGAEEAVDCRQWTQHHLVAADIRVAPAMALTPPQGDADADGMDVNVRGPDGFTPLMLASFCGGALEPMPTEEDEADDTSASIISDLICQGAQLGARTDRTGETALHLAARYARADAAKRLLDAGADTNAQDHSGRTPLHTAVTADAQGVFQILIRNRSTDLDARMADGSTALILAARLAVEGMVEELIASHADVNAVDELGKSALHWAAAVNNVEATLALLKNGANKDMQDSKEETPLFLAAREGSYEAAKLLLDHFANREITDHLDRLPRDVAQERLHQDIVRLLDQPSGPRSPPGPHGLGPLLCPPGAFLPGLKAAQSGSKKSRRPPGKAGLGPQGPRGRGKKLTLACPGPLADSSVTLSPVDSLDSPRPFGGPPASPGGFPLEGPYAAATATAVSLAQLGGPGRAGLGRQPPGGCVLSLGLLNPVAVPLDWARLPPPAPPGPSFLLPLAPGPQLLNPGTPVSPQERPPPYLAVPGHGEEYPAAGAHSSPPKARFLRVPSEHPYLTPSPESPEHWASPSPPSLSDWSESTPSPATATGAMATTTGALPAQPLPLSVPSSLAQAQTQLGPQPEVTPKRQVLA
Sequence of Pro-neuregulin-1, membrane-bound isoform (Homo sapiens) (Q02297 whole entry, looked up, the tested form may be a part, canonical isoform): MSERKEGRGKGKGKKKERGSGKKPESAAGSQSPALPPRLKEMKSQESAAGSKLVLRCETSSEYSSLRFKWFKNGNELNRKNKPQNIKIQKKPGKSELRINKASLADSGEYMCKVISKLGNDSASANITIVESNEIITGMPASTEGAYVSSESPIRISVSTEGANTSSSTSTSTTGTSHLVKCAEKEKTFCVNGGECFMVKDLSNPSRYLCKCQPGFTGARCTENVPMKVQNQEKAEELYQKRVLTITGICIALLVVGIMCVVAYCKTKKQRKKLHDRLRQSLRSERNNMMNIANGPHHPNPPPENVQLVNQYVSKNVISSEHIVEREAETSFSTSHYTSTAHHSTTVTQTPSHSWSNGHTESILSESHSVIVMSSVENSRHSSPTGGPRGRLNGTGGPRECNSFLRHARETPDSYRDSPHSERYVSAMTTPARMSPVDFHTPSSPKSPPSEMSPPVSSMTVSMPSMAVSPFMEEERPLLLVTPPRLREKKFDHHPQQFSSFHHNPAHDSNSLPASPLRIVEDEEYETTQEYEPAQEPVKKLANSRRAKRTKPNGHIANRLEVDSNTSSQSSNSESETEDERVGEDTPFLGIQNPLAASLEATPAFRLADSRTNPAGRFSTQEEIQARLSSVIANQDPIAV
Sequence of Torsin-1A-interacting protein 2 (Homo sapiens) (Q8NFQ8 whole entry, looked up): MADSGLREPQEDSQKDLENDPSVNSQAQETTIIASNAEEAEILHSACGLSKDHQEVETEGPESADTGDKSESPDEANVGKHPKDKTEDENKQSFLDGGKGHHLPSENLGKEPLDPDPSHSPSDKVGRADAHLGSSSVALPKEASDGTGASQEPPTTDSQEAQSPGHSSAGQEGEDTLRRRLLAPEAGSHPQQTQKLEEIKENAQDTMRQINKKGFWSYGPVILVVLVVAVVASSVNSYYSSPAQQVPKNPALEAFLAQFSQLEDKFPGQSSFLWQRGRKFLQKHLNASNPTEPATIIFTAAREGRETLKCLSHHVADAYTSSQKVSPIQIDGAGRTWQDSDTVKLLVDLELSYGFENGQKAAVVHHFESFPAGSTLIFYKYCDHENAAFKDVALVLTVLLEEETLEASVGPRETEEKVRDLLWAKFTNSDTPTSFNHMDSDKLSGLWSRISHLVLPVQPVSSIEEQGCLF

Row | SMILES | composite z-score [1] | composite z-score [2] | composite z-score [3] | composite z-score [4] | composite z-score [5] | composite z-score [6] | composite z-score [7] | z-score [8] | composite z-score [9] | composite z-score [10] | composite z-score [11] | z-score [12] | z-score [13] | z-score [14] | composite z-score [15] | z-score [16] | composite z-score [17] | composite z-score [18] | composite z-score [19] | composite z-score [20]
1 | CN1C(=O)[C@]2(Cc3ccccc3)N=C(c3ccc(OCCCO)cc3)O[C@@H]2c2ccccc21 | 0.547 | 0.758 | -0.0333 | 0.802 | 0.826 | 1.36 | 1.35 | -0.113 (inactive) | 0.265 | 0.12 | 1.55 | -0.112 (inactive) | -3.36 (inactive) | 2.26 (inactive) | 3.14 | -0.538 (inactive) | -0.0354 | 1.34 | 0.845 | 0.0492
2 | COc1ccc(COC2OC[C@]3(C)[C@H]4C5=C(CN3C(=O)OC(C)(C)C)[C@H](C)C(CO)C(CO)C5CC[C@@H]24)cc1 (stereo not given in full) | 0.262 | 1.27 | -0.0832 | 0.424 | 1.65 | 1.02 | 0.982 | 2.67 (inactive) | 1.98 | -0.069 | 0.482 | 0.677 (inactive) | 0.805 (inactive) | 0.502 (inactive) | 3.27 | -1.76 (inactive) | 0.341 | 0.277 | 1.06 | 0.0699
3 | O=C1NC(=O)C2C1C=CC(C(O)c1cccc3ccccc13)N2Nc1ccccn1 (stereo not given) | -0.0559 | 0.143 | -0.0281 | 0.357 | 1.19 | 0.961 | 0.39 | 0.661 (inactive) | 0.125 | -0.242 | 0.246 | 0.143 (inactive) | 1.14 (inactive) | -0.207 (inactive) | 1.37 | 0.213 (inactive) | 0.127 | -0.321 | -0.198 | -0.0766
4 | CCCCC(=C=CC[C@@H](O)c1ccccc1OCCO)CCO | -0.347 | 0.163 | -0.0367 | 0.352 | -0.333 | 0.991 | 0.479 | 0.0128 (inactive) | 0.0797 | -0.236 | -0.144 | 0.598 (inactive) | -0.424 (inactive) | -0.374 (inactive) | 1.06 | 0.205 (inactive) | -0.192 | 0.201 | -0.0525 | -0.199
5 | CCCC[C@@H]1C[C@H]1[C@@H](NC(=O)c1ccco1)c1ccc(Cl)cc1 | 0.159 | 0.308 | 0.0296 | 0.0982 | 1.22 | 1.01 | 1.05 | -1.51 (inactive) | 0.829 | 0.0274 | 0.44 | 0.622 (inactive) | 0.362 (inactive) | 0.384 (inactive) | 2.89 | -0.815 (inactive) | 0.164 | -0.576 | 0.889 | 0.0271

Reference: PubChem BioAssay
